Of roughly 8,800 targets only a part is listed; those with a hit were picked by preference. About 0.5% of all pairs of compound and target were hits. A number with no mark means an inactive call.
Columns and labels:
Assay in all cases: log2 fold change, soluble protein after heating vs DMSO (PISA); higher = thermal stabilisation; K562 lysate, 10 uM; active = over 0.2 and 3.5 SD of the protein, either way, in both replicates (recomputed)
ibrutinib = compound: C=CC(=O)N1CCC[C@@H](n2nc(-c3ccc(Oc4ccccc4)cc3)c3c(N)ncnc32)C1 [ibrutinib]
How it was run: (§1)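 Following dounce homogenisation of K562 pellets in PBS pH 7.4 with 1 mM MgCl2, crude extract at 1 mg/mL protein was incubated for 30 min with 10 μM compound. Aliquots were then heated for 3 min over 48°C-58°C and pooled, NP-40 was added to 0.5% at 4°C, and soluble protein was recovered as the supernatant at 21,000xg for 90 min. Channel-sum-equalised TMTpro 16plex LC-MS/MS quantified this protein. Each value, from duplicates, is a log-two fold change in thermal stability relative to solvent controls.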

[1] = compound: CC(=O)c1cnc2ccc(-c3cc(Cl)c(O)c(Cl)c3)nc2c1N[C@H]1CC[C@H](CN(C)C)CC1
How it was run: as §1

ralimetinib = compound: CC(C)(C)Cn1c(N)nc2ccc(-c3[nH]c(C(C)(C)C)nc3-c3ccc(F)cc3)nc21 [ralimetinib]
How it was run: as §1

[2] = compound: CC(C)(O)CC(=O)NCCn1ccc2ncnc(Nc3ccc(Oc4cccc(C(F)(F)F)c4)c(Cl)c3)c21
How it was run: as §1

[3] = compound: CC(C)C1=C2N=C(C=C(N2N=C1)NCC3=CC=CC=C3)NCCCCCCN
How it was run: as §1

[4] = compound: CC1=C(C(CC(=O)N1)C2=CC=C(C=C2)C(F)(F)F)C(=O)NC3=C(C=C4C(=C3)C=NN4)F
How it was run: as §1

[5] = compound: CC1=C(C2=C(C=C1)C(=O)C3=CC=CC=C3N2CCCN)C
How it was run: as §1

[6] = compound: CC1=C(C=C(C=C1)NC(=O)C2=CC(=CC=C2)C(C)(C)C#N)NC3=CC4=C(C=C3)N=CN(C4=O)C
How it was run: as §1

[7] = compound: CC1=C(C=C(C=C1)NC(=O)C2=CC(=CC=C2)N(C)C)NC(=O)C3=CC=C(C=C3)O
How it was run: as §1

[8] = compound: CC1=CC=C(C=C1)SC2=C3C=C(SC3=CN=C2)C(=O)N
How it was run: as §1

vemurafenib = compound: CCCS(=O)(=O)Nc1ccc(F)c(C(=O)c2c[nH]c3ncc(-c4ccc(Cl)cc4)cc23)c1F [vemurafenib]
How it was run: as §1

[9] = compound: CCCS(=O)(=O)Nc1ccc(F)c(C(=O)c2c[nH]c3ncc(Cl)cc23)c1F
How it was run: as §1

barasertib = compound: CCN(CCCOc1ccc2c(Nc3cc(CC(=O)Nc4cccc(F)c4)[nH]n3)ncnc2c1)CCOP(=O)(O)O [barasertib]
How it was run: as §1

[10] = compound: CC[C@@H]1C(=O)N(C)c2cnc(Nc3ccc(C(=O)NC4CCN(C)CC4)cc3OC)nc2N1C1CCCC1
How it was run: as §1

volasertib = compound: CC[C@@H]1C(=O)N(C)c2cnc(Nc3ccc(C(=O)N[C@H]4CC[C@H](N5CCN(CC6CC6)CC5)CC4)cc3OC)nc2N1C(C)C [volasertib]
How it was run: as §1

[11] = compound: CCn1c(C(=O)N(C2CC2)C2CC2)cc2c3c(ncn3C)c(Nc3cc(C)n(C)n3)nc21
How it was run: as §1

[12] = compound: CCn1cc(-c2ccnc3[nH]c(-c4cccc(CN(C)C)c4)cc23)c(-c2ccc(NC(=O)N(C)C)cc2)n1
How it was run: as §1

[13] = compound: CN1CCC(CNc2ccc3ncc(-c4cccc(OC(F)(F)F)c4)n3n2)CC1
How it was run: as §1

saracatinib = compound: CN1CCN(CCOc2cc(OC3CCOCC3)c3c(Nc4c(Cl)ccc5c4OCO5)ncnc3c2)CC1 [saracatinib]
How it was run: as §1

sotrastaurin = compound: CN1CCN(c2nc(C3=C(c4c[nH]c5ccccc45)C(=O)NC3=O)c3ccccc3n2)CC1 [sotrastaurin]
How it was run: as §1

Chain of UniProt Q9H2V7 (Q9H2V7 whole entry, looked up): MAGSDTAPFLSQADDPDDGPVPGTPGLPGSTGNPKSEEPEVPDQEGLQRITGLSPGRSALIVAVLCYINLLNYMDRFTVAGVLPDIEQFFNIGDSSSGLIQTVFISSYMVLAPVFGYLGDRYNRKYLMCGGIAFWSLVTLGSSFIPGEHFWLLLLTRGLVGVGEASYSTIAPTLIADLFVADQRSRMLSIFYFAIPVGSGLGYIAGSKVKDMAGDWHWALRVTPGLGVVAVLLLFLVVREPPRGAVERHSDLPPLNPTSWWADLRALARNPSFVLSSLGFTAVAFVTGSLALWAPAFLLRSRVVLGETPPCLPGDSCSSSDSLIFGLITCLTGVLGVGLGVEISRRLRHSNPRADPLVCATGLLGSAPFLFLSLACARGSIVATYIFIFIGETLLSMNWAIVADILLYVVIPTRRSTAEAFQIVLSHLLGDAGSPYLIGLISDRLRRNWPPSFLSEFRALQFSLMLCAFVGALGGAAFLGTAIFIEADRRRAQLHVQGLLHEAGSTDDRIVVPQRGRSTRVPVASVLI
Chain of UniProt Q13573 (Q13573 whole entry, looked up): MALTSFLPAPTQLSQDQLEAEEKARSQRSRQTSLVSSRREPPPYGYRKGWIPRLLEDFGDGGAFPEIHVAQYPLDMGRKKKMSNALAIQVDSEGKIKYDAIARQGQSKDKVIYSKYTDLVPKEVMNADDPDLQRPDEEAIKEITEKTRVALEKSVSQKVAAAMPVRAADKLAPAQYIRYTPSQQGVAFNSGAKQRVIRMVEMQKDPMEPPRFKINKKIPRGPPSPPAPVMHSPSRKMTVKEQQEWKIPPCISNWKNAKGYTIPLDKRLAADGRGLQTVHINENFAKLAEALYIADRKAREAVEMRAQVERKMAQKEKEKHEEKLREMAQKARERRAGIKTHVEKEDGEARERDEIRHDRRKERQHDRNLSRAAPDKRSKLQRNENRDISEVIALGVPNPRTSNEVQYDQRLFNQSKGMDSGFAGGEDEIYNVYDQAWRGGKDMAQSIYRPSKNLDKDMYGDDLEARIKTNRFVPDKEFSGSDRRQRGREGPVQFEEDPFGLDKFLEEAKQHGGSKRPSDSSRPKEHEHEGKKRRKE
Chain of UniProt Q92540 (Q92540 whole entry, looked up): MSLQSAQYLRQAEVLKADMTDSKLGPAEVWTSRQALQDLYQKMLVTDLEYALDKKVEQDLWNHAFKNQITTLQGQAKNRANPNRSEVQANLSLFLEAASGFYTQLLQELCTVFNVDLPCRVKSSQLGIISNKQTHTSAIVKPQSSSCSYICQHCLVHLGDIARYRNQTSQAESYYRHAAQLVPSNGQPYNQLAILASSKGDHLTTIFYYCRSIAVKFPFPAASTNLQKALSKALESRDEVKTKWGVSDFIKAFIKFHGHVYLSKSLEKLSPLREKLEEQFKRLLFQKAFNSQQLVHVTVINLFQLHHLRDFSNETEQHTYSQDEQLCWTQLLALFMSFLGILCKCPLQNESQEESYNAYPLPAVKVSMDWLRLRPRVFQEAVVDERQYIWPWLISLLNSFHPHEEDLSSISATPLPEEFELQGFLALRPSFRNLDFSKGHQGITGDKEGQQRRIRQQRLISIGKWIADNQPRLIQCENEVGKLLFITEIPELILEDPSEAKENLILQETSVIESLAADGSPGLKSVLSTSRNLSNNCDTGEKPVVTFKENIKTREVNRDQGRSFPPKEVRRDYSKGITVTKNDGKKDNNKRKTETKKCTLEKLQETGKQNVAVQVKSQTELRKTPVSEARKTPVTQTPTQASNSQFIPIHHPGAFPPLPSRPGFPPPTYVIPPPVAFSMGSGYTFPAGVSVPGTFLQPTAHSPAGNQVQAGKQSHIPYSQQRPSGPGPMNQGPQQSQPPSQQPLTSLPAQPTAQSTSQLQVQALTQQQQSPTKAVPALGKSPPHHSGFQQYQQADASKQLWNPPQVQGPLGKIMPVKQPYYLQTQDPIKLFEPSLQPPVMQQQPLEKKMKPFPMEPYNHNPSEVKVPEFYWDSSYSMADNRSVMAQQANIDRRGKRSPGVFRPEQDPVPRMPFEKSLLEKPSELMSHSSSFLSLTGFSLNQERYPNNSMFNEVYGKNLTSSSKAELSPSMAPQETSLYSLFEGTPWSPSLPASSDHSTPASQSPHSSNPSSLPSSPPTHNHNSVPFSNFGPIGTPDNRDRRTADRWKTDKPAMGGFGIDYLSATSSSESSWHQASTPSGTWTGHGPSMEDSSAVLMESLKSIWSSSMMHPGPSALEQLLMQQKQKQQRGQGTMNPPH
Chain of UniProt Q8NEM2 (Q8NEM2 whole entry, looked up): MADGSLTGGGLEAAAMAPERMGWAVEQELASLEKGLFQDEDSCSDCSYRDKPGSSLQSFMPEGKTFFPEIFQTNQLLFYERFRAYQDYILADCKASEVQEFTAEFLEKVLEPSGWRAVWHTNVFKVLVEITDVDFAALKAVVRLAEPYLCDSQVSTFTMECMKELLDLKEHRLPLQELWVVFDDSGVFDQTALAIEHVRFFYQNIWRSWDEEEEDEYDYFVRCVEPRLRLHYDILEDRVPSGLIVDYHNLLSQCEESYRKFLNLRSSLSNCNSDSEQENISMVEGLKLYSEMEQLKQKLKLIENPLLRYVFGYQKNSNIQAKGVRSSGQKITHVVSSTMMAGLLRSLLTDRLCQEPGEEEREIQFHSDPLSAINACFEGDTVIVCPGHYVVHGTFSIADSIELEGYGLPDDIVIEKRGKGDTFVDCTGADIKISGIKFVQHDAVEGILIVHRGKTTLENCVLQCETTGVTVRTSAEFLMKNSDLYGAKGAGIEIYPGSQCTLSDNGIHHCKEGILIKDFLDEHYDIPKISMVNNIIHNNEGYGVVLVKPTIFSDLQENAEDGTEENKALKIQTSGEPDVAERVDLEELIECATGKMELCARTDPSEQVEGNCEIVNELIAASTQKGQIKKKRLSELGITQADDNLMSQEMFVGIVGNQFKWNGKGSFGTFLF
Chain of UniProt Q16594 (Q16594 whole entry, looked up): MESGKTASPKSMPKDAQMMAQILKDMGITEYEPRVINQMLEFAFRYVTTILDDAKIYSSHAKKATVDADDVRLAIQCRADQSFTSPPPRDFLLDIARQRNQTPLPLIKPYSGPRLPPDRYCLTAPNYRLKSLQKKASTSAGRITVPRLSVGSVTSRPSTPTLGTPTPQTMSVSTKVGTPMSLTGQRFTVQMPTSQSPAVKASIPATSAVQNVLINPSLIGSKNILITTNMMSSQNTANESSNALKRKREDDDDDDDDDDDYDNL
Chain of UniProt Q86XZ4 (Q86XZ4 whole entry, looked up): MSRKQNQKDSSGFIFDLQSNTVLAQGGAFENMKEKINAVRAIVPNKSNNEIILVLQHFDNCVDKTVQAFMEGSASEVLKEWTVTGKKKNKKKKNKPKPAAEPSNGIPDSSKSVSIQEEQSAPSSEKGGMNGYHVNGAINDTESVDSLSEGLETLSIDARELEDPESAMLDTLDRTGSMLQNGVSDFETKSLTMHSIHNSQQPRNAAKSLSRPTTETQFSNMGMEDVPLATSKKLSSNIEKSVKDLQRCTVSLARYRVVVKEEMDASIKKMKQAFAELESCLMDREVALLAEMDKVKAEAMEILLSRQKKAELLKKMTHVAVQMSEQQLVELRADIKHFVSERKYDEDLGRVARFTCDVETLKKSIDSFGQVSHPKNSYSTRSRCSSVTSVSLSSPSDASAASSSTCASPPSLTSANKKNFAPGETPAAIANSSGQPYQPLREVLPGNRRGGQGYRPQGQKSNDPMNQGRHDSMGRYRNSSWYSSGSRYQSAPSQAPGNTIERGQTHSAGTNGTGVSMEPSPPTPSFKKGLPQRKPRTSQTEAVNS
Chain of UniProt O95793 (O95793 whole entry, looked up): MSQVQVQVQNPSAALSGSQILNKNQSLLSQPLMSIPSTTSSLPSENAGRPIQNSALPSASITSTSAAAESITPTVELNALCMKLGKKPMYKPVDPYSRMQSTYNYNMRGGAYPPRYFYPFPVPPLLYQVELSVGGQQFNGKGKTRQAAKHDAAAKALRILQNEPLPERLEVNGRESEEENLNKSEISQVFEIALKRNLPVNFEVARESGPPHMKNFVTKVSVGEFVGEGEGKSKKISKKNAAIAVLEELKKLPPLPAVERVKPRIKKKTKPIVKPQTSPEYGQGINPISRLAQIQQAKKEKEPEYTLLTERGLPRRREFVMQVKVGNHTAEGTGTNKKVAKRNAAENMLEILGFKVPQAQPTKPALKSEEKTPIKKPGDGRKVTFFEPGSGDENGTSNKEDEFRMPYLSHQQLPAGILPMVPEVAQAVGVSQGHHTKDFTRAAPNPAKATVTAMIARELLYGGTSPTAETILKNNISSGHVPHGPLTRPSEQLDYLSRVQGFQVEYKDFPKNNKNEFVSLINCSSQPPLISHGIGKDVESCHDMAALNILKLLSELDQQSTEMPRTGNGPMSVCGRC
Chain of UniProt Q16637 (Q16637 whole entry, looked up): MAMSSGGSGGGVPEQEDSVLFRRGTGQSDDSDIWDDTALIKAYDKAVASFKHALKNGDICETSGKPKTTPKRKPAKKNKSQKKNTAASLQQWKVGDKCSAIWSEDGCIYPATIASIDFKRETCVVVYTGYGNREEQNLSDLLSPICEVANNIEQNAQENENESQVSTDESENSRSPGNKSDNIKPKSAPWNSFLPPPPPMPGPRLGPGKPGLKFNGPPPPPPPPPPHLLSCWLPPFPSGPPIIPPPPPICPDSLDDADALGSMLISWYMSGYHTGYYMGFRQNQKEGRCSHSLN

Target	log2 fold change (ibrutinib)	log2 fold change [1]	log2 fold change (ralimetinib)	log2 fold change [2]	log2 fold change [3]	log2 fold change [4]	log2 fold change [5]	log2 fold change [6]	log2 fold change [7]	log2 fold change [8]	log2 fold change (vemurafenib)	log2 fold change [9]	log2 fold change (barasertib)	log2 fold change [10]	log2 fold change (volasertib)	log2 fold change [11]	log2 fold change [12]	log2 fold change [13]	log2 fold change (saracatinib)	log2 fold change (sotrastaurin)
SMG7 (UniProt Q92540)	0.019	0.041	-0.036	-0.13	0.066	-0.02	-0.01	-0.281	0.047	0.03	0.073	0.011	0.098	0.071	-0.044	0.074	-0.038	-0.014	0.045	-0.02
TAF9 (UniProt Q16594)	-0.028	0.044	0.033	-0.057	0.032	0.015	0.019	0.027	0.101	-0.023	-0.028	-0.092	-0.001	-0.031	0.063	0.002	0.238 (active)	-0.006	0.056	-0.001
SPNS1 (UniProt Q9H2V7)	0.02	-0.001	0.005	-0.009	0.007	-0.009	-0.007	0.047	-0.029	0.012	0	0.036	-0.004	0.154	-0.004	-0.097	-0.014	0.064	-0.006	0.02
SHCBP1 (UniProt Q8NEM2)	-0.04	0.023	0.026	0.031	0.012	0.009	0.002	-0.008	0.056	-0.041	-0.016	0.003	0.041	-0.041	-0.044	0.027	-0.091	0.022	0.027	0.019
SMN1 (UniProt Q16637)	-0.085	-0.028	0.01	-0.01	0.002	0.001	-0.018	0.018	0.137	-0.045	0.031	0.075	-0.056	-0.026	0	-0.037	-0.073	-0.031	0.053	-0.039
STAU1 (UniProt O95793)	0.043	-0.021	0.03	-0.011	0	0.017	-0.022	-0.037	0.018	0.022	0.027	0.003	0.01	0	-0.013	0.069	0.25	-0.103	0.004	-0.039
SNW1 (UniProt Q13573)	0.01	0.001	-0.005	-0.007	0.014	0.007	-0.045	0.016	-0.004	0.015	0.019	0.01	-0.019	0.07	-0.021	0	0.191	-0.037	0.016	-0.037
SPATS2 (UniProt Q86XZ4)	-0.06	-0.069	-0.018	0.03	0.111	0.077	-0.061	-0.007	-0.046	-0.001	-0.013	0.032	0.071	-0.175	-0.041	0.128	0.144	0.038	-0.12	0.031

— the supplement of paper PMC10849652
